Source: ChEMBL document CHEMBL1201862, “PubChem BioAssay data set” (2004)
The campaign covered roughly 44,000 sequences. About 4,100 (9.3%) were called active. Rule as the data show it: active = GI50 up to about 1.1 µM and inactive = higher. The sample as a whole holds a higher share of actives than the screen did. Measured potencies and affinities stand elsewhere.

test system: MDA-MB-435

Substance	GI50
[Bis(aminomethyl)tetramethylenesilane]dichloropaltinum(II), CHEMBL2146205	3.51 µM
[Bis(aminomethyl)tetramethylenesilane]tetrachloropaltinum(IV), CHEMBL2146189	9.02 µM
CISPLATIN, CHEMBL11359	5.96 µM
[Bis(aminomethyl)pentamethylenesilane]dichloropaltinum(II), CHEMBL2146202	1.31 µM
[Bis(aminomethyl)pentamethylenesilane]tetrachloropaltinum(IV), CHEMBL2146204	0.438 µM
[Bis(aminomethyl)dimethylsilane]tetrachloroplatinum(IV), CHEMBL2146190	13.9 µM
